Assay results: the supplement of paper PMC12340641
Whole data set: some 1,000 compounds, median “relative growth recovery (pomalidomide 10 uM = 100%, DMSO = 0%)” near -1.6, cut for the highest 2% near 21. The sample holds the highest values, similar compounds and a random draw of the others, so the mix is not that of the screen.

test system: HEK293FT dCK*-IKZF1; assay: relative growth recovery (pomalidomide 10 uM = 100%, DMSO = 0%); higher = more growth rescue (IKZF1 fusion degradation); details: compound concentration: 5 uM; AraC concentration: 0.3 uM; overnight pretreatment + 4 days AraC
Description: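 Growth recovery screen of the molecular-glue-like (Specs) library. HEK293FT cells expressing a dCK*-IKZF1 fusion (primary) or dCK* alone (counter) were pretreated overnight with compound at 5 uM, then given 0.3 uM AraC for 4 days. Hoechst nuclei were counted by imaging. Primary: normalised to pomalidomide (100%) and DMSO (0%), mean of 2 replicates. Counter: normalised to no-AraC (100%) and AraC+DMSO (0%), single replicate.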

Point of comparison: `Cc1ccc(C(=O)Nc2ccc(S(=O)(=O)Nc3cc(C)nc(C)n3)cc2)cc1`, relative growth recovery -1.57%. Against it:
- CC(Oc1ccccc1)C(=O)Nc1ccc(S(=O)(=O)Nc2ncccn2)cc1 (stereo not drawn) — higher, -0.515%
- CCC(Oc1ccccc1)C(=O)Nc1ccc(S(=O)(=O)Nc2ncccn2)cc1 (stereo not drawn) — higher, 78.9%
- CCC(Oc1ccccc1)C(=O)Nc1ccc(S(=O)(=O)Nc2nc(C)cc(C)n2)cc1 (stereo not drawn) — lower, -3.29%
- Cc1cc(C)nc(NS(=O)(=O)c2ccc(NC(=O)c3oc4ccccc4c3C)cc2)n1 — lower, -2.64%
- Cc1cnc(Nc2cccc(C3CCN(C(=O)CCn4ncc5ccccc54)CC3)n2)s1 — lower, -1.66%
- COc1cc(NS(=O)(=O)c2ccc(NC(=O)c3ccccc3C)cc2)nc(OC)n1 — higher, -0.335%
- COc1ccc(C(=O)Nc2ccc(S(=O)(=O)Nc3cc(OC)nc(OC)n3)cc2)c(OC)c1 — higher, 3.94%
- CCOc1cc(C(=O)Nc2ccc(S(=O)(=O)Nc3ncccn3)cc2)cc(OCC)c1OCC — higher, 0.09%
- COc1ccc(C(=O)Nc2ccc(S(=O)(=O)Nc3ncccn3)cc2)c(OC)c1 — higher, -1.31%
- Cc1cnc(Nc2cccc(C3CN(C(=O)CN(C(=O)CC(C)C)c4ccccc4)CCO3)n2)s1 (stereo not drawn) — higher, 1.34%
- Cc1csc(Nc2cccc(C3CN(C(=O)CCc4nc(C)no4)CCO3)n2)n1 (stereo not drawn) — higher, 5.6%
- COc1ccc(CCC(=O)N2CCOC(c3cccc(Nc4ncc(C)s4)n3)C2)cc1 (stereo not drawn) — higher, 15.7%
- Cc1csc(Nc2cccc(C3CCCN3C(=O)CCCc3ccc(F)cc3)n2)n1 (stereo not drawn) — higher, 0.885%
- COc1cccc(CCC(=O)N2CCOC(c3cccc(Nc4ncc(C)s4)n3)C2)c1 (stereo not drawn) — higher, 15.8%
- COc1ccc(CCC(=O)N2CCOC(c3cccc(Nc4nc(C)cs4)n3)C2)cc1 (stereo not drawn) — higher, 32.4%
- Cc1csc(Nc2cccc(C3CN(C(=O)CCCc4ccc(F)cc4)CCO3)n2)n1 (stereo not drawn) — higher, 25.2%
- O=[N+]([O-])c1ccc(S(=O)(=O)Nc2ccc(Cl)cn2)cc1 — lower, -4.66%
- O=[N+]([O-])c1ccc(S(=O)(=O)Nc2nc3ccccc3nc2Nc2ccccc2)cc1 — higher, 8.16%
- CC(C)Nc1nc(NC(C)C)nc(NS(=O)(=O)c2ccc(N)cc2)n1 — lower, -1.87%
- CC(C)N(C(=O)CN1CCOC(c2cccc(Nc3nccs3)n2)C1)C1CCCCC1 (stereo not drawn) — lower, -2.24%
- Cc1csc(Nc2cccc(C3CCN(C(=O)Cn4nc(C)cc4C)CC3)n2)n1 — higher, 16.9%
- Cc1cnc(Nc2cccc(C3CCN(C(=O)CC4CCCCC4)CC3)n2)s1 — lower, -13.5%
- O=C(c1cccc2ncccc12)N1CCOC(c2cccc(Nc3nccs3)n2)C1 (stereo not drawn) — lower, -7.12%
- Cc1cc(C)nc(NS(=O)(=O)c2ccc(NC(=O)c3ccc(Cl)cc3Cl)cc2)n1 — higher, -0.215%
- Cc1cnc(Nc2cccc(C(C(=O)N(C)C)C3CCN(C(=O)[C@H](CC(C)C)NC(=O)OC(C)(C)C)CC3)n2)s1 (stereo partly drawn) — higher, 3.71%
- Cc1cccc(C(=O)Nc2ccc(S(=O)(=O)Nc3nc(C)cc(C)n3)cc2)c1 — higher, 4.85%
- Cc1nc(Nc2cccc(C3CCCN3C(=O)CCCN3C(=O)CNC3=O)n2)sc1C (stereo not drawn) — higher, 3.93%
- Cc1ccc(/C=C/C(=O)Nc2ccc(S(=O)(=O)Nc3ncccn3)cc2)cc1 — lower, -2.17%
- Cc1cc(OCC(=O)Nc2ccc(S(=O)(=O)Nc3ncccn3)cc2)ccc1Cl — higher, -0.26%
- NCC(=O)N1CCC(c2cccc(Nc3ncc(Br)s3)n2)CC1 — lower, -17.1%
- Cn1nccc1/C=C/C(=O)N1CCC(c2cc3ccccc3c(Nc3nccs3)n2)CC1 — lower, -16.9%
- Cc1nc(/C=C/C(=O)N2CCC(c3cc4ccccc4c(Nc4nccs4)n3)CC2)cs1 — lower, -17.8%
- Cc1nn(C)c(C)c1/C=C/C(=O)N1CCC(c2cc3ccccc3c(Nc3nccs3)n2)CC1 — higher, 51.1%
- Cc1ccc(C)c(OCC(=O)Nc2ccc(S(=O)(=O)Nc3nc(C)cc(C)n3)cc2)c1 — lower, -2.19%
- Nc1ccc(Oc2ccc3c(c2)C(=O)N(CCO)C3=O)cc1 — higher, 2.76%
- Cc1cnc(Nc2cccc(C(C(=O)N(C)C)C3CCN(C(=O)C4CCCCC4)CC3)n2)s1 (stereo not drawn) — higher, 1.65%
- Cc1ccc(Nc2nc(C3CCCN3C(=O)/C=C/c3csc(C)n3)cs2)nc1 (stereo not drawn) — higher, 0.31%
- O=C(/C=C/c1ccco1)N1CCCC(c2csc(Nc3ccccn3)n2)C1 (stereo not drawn) — higher, 18.9%
- Cn1nccc1/C=C/C(=O)N1CCCC1c1csc(Nc2ccccn2)n1 (stereo not drawn) — higher, 2.75%
- Cn1nccc1/C=C/C(=O)N1CCCC(c2cc3ccccc3c(Nc3nccs3)n2)C1 (stereo not drawn) — lower, -10.2%
- COC(C)(C)C(=O)N1CCCC(c2csc(Nc3ccc(C)cn3)n2)C1 (stereo not drawn) — higher, 15.9%
- Cc1ccc(Nc2nc(C3CCCN(C(=O)/C=C/c4csc(C)n4)C3)cs2)nc1 (stereo not drawn) — higher, 31.5%
- CC(=O)N1CCCC(c2csc(Nc3ccccn3)n2)C1 (stereo not drawn) — lower, -1.67%
- Cn1nccc1/C=C/C(=O)N1CCCC(c2csc(Nc3ccccn3)n2)C1 (stereo not drawn) — higher, 40.9%
- O=C(/C=C/c1ccccc1)N1CCCC(c2csc(Nc3ccccn3)n2)C1 (stereo not drawn) — higher, 31.2%
- Cc1ccc(OCC(=O)Nc2ccc(S(=O)(=O)Nc3nc(C)cc(C)n3)cc2)cc1 — higher, -1.25%
- O=C1CCC(N2C(=O)c3cc(F)c(N4CCC(Cn5cc(C(=O)O)cn5)CC4)cc3C2=O)C(=O)N1 (stereo not drawn) — lower, -2%
- Cc1cc(C)nc(NS(=O)(=O)c2ccc(NC(=O)CSc3nc4c(cc3C#N)CCCCC4)cc2)n1 — lower, -5.67%
- Cc1ccc(C)c2c1[nH]c1nc(SCC(=O)Nc3cccc(F)c3)nnc12 — lower, -2.81%
- CC(=O)N1CCC(Cc2cccc(Nc3nc(C)cs3)n2)CC1 — higher, 10.6%
- CCCCc1cnc(Nc2cccc(C3CCN(C(=O)[C@@H]4CCCCN4)CC3)n2)s1 — lower, -11.4%
- O=C(Nc1ccc(S(=O)(=O)Nc2ncccn2)cc1)c1ccc2c(c1)OCO2 — lower, -3.11%
- COc1ccc(Cl)cc1C(=O)Nc1ccc(S(=O)(=O)Nc2nccc(C)n2)cc1 — lower, -1.7%
- COc1ccc2[nH]c(SCC(=O)Nc3ncccn3)nc2c1 — higher, 1.53%
- Cc1cnc(Nc2cccc(C3CCN(C(=O)C4(NC(=O)CC(C)(C)C)CCCCC4)CC3)n2)s1 — lower, -16.1%
- CCc1ccccc1OCC(=O)Nc1ccc(S(=O)(=O)Nc2nc(C)cc(C)n2)cc1 — lower, -4.88%
- CCCN1CC(C(=O)N2CCC(c3cccc(Nc4ncc(C)s4)n3)CC2)CC1=O (stereo not drawn) — lower, -5.35%
- COc1cc(NS(=O)(=O)c2ccc(NC(=O)c3ccccc3C(=O)O)cc2)nc(OC)n1 — lower, -4.23%
- COc1cc(NS(=O)(=O)c2ccc(NC(=O)/C=C/c3ccco3)cc2)nc(OC)n1 — higher, 1.19%
- CCCc1cnc(Nc2cccc(C3CCN(C(=O)Cn4c(CC(C)C)nc5ccccc54)CC3)n2)s1 — lower, -2.13%
- COc1ccc(-c2csc(Nc3ccc(S(=O)(=O)Nc4cc(OC)nc(OC)n4)cc3)n2)cc1 — lower, -2.94%
- Cc1cnc(Nc2cccc(C3CCCN3C(=O)c3nccc4ccccc34)n2)s1 (stereo not drawn) — higher, 2.39%
- O=C(Cc1cccs1)Nc1ccc(Oc2ccc3c(c2)C(=O)N(c2ccc(O)cc2)C3=O)cc1 — higher, -1.26%
- O=C(C1CCCCC1)N1CCC(Cc2cccc(Nc3nccs3)n2)CC1 — higher, 4.47%
- Cc1cccc(C)c1OCC(=O)Nc1ccc(S(=O)(=O)Nc2ncccn2)cc1 — higher, 1.77%
- COc1ccccc1CCC(=O)N1CCOC(c2cccc(Nc3ncc(C)s3)n2)C1 (stereo not drawn) — higher, 10.8%
- COc1cc(NS(=O)(=O)c2ccc(NC(=O)COc3cccc(C)c3)cc2)nc(OC)n1 — lower, -18.6%
- COCC(=O)N1CCCC1c1cccc(Nc2nc(C)cs2)n1 (stereo not drawn) — lower, -7.27%
- O=C1CCC(N2C(=O)c3ccc(C(=O)O)cc3C2=O)C(=O)N1 (stereo not drawn) — higher, -0.47%
- Cc1cc(C)nc(NS(=O)(=O)c2ccc(NC(=O)c3ccccc3I)cc2)n1 — higher, -0.26%
- Cc1ccnc(NS(=O)(=O)c2ccc(NC(=O)C34CC5CC(CC(C5)C3)C4)cc2)n1 — lower, -6.07%
- CCCCCOC(=O)c1ccc(N2C(=O)c3ccc(Oc4ccc(N)cc4)cc3C2=O)cc1 — higher, 1.57%
- CC(C)Cc1nc2ccccc2n1CC(=O)N1CCC(Cc2cccc(Nc3nccs3)n2)CC1 — lower, -1.89%
- CC(C)(C)C(=O)NC1(C(=O)N2CCC(c3cccc(Nc4ncc(Cl)s4)n3)CC2)CCCCC1 — lower, -18.6%
- COCC(=O)N1CCC(c2cccc(Nc3ncc(C)s3)n2)CC1 — lower, -19.4%
- Cc1ccc(Nc2nc(-c3sc(NC(=O)c4ccccc4)nc3C)cs2)nc1 — higher, 111%
- Cc1cccc(Nc2nc(-c3sc(NC(=O)c4ccccc4)nc3C)cs2)n1 — higher, 121%
- CC(=O)N1CCCC1c1csc(Nc2ccccn2)n1 (stereo not drawn) — lower, -4.06%
- CC(=O)Nc1ccc(-c2csc(Nc3ccc(Cl)cn3)n2)cc1 — lower, -2.84%
- CC(=O)Nc1ccc(-c2csc(Nc3cccc(C)n3)n2)cc1 — higher, 0.905%
- CC(=O)Nc1ccc(-c2csc(Nc3ccccn3)n2)cc1 — higher, 2.7%
- CC(=O)N1CCCC(c2csc(Nc3ccc(C)cn3)n2)C1 (stereo not drawn) — lower, -5.95%
- CC(=O)Nc1cccc(-c2csc(Nc3cccc(C)n3)n2)c1 — higher, 5.18%
- Cc1ccnc(Nc2nc(-c3sc(NC(=O)c4ccccc4)nc3C)cs2)c1 — higher, 111%
- Cc1nc2ccccn2c1CC(=O)N1CCOC(c2cccc(Nc3nccs3)n2)C1 (stereo not drawn) — higher, 10.9%
- Cc1cnc(Nc2cccc(C3CN(C(=O)COc4ccccc4)CCO3)n2)s1 (stereo not drawn) — lower, -5.58%
- CCCc1cnc(Nc2cccc(C3CCN(C(=O)C4CCCCN4C(=O)CN(C)C)CC3)n2)s1 (stereo not drawn) — lower, -2.86%
- Cc1csc(Nc2cccc(C3CCN(C(=O)c4cccnc4)CC3)n2)n1 — higher, 8.94%
- Cc1cc(C)c(C(=O)Nc2ccc(S(=O)(=O)Nc3cc(C)nc(C)n3)cc2)c(C)c1 — higher, -1.16%
- Cc1csc(Nc2cccc(C3CN(CC(=O)NCc4ccccn4)CCO3)n2)n1 (stereo not drawn) — higher, 8.57%
- Cc1cnc(Nc2cccc(C3CN(C(=O)C4CCCC4)CCO3)n2)s1 (stereo not drawn) — lower, -12.3%
- COc1cccc(OC)c1C(=O)N1CCOC(c2cccc(Nc3nc(C)cs3)n2)C1 (stereo not drawn) — higher, 7.41%
- Cc1csc(Nc2cccc(C3CN(C(=O)COc4c(C)cccc4C)CCO3)n2)n1 (stereo not drawn) — higher, 22.3%
- Cc1csc(Nc2cccc(C3CN(C(=O)Cn4nc(C)ccc4=O)CCO3)n2)n1 (stereo not drawn) — higher, 1.32%
- Cc1csc(Nc2cccc(C3CN(C(=O)CCOc4ccccc4C)CCO3)n2)n1 (stereo not drawn) — higher, 62.8%
- Cc1csc(Nc2cccc(C3CN(C(=O)CCC4CCCC4)CCO3)n2)n1 (stereo not drawn) — higher, 21%
- Cc1cnc(Nc2cccc(C3CN(C(=O)C45CC6CC(CC(C6)C4)C5)CCO3)n2)s1 (stereo not drawn) — lower, -2.75%
- Cc1csc(Nc2cccc(C3CCCN3C(=O)CCOc3ccccc3C)n2)n1 (stereo not drawn) — higher, 11.5%
- Cc1cnc(Nc2cccc(C3CN(C(=O)C4CC4c4ccc(Cl)cc4)CCO3)n2)s1 (stereo not drawn) — higher, 28.4%
- Cc1cnc(Nc2cccc(C3CN(C(=O)CCC4CCCCC4)CCO3)n2)s1 (stereo not drawn) — higher, 7.2%
- Cc1csc(Nc2cccc(C3CN(C(=O)CCn4ncc5ccccc54)CCO3)n2)n1 (stereo not drawn) — higher, 18.8%
- COCC(=O)N1CCOC(c2cccc(Nc3nc(C)cs3)n2)C1 (stereo not drawn) — higher, 2.9%
